In PubChem BioAssay (EPA / NIEHS):
Records with an inconclusive call do not appear. Active and inactive are the calls of the source. Rule for the calls, unless noted: active = hit-call score of the fitted dose curve at least 0.9, where 1 is the maximum; inactive = score below 0.9.

Assays:
[1] = CCTE_Mundy_HCI_Cortical_Synap_Neur_Matur_NeuriteSpotCountPerNeuron: CCTE's Synaptogenesis and Neurite Maturation Assay in rat cortical cells for Neurite Spot Count per Neuron Count, Mundy Lab (AID 2284215)
In short: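 Rat primary cortical cultures given AraC at DIV 5, dosed from DIV 7 to DIV 12 with media change. Fixed, stained for MAP2, synaptophysin and Hoechst; neurite-associated synaptophysin puncta per neuron quantified by high-content imaging versus DMSO.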

[2] = CCTE_Mundy_HCI_Cortical_Synap_Neur_Matur_SynapseCount: CCTE's Synaptogenesis and Neurite Maturation Assay in rat cortical cells for Synapse Count, Mundy Lab (AID 2284218)
In short: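 Endpoint: synapses/neuron by HCI (synaptophysin puncta on MAP2-labelled neurites, Hoechst nuclei). Rat primary cortical cells, AraC DIV 5, dosed DIV 7, fixed DIV 12; DMSO negative control.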

[3] = CCTE_Mundy_HCI_Cortical_Synap_Neur_Matur_NeuriteCount: CCTE's Synaptogenesis and Neurite Maturation Assay in rat cortical cells for Neurite Count, Mundy Lab (AID 2284222)
In short: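 Rat primary cortical cells; AraC added at DIV 5, chemicals dosed with media change at DIV 7 through DIV 12. MAP2/synaptophysin/Hoechst immunostaining, high-content imaging of neurite number; fitted relative to DMSO.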

[4] = CCTE_Mundy_HCI_Cortical_Synap_Neur_Matur_CellBodySpotCount: CCTE's Synaptogenesis and Neurite Maturation Assay in rat cortical cells for Cell Body Spot Count, Mundy Lab (AID 2284223)
In short: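 Primary rat cortical cultures, AraC added at DIV 5; dosed DIV 7 through DIV 12 […]. Fixed, stained for MAP2 and synaptophysin with Hoechst; cell body-associated synaptophysin puncta per neuron counted by high-content imaging, loss vs DMSO.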

[5] = CCTE_Mundy_HCI_hNP1_Pro_ResponderAvgInten: CCTE's Proliferation Assay in human neuroprogenitor cells, Mundy Lab (AID 2284224; active = hit-call score of the fitted dose curve at least 0.9, where 1 is the maximum)
In short: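 Proliferation was scored as BrdU labelling intensity in human neural progenitors derived from WA09 embryonic cells, measured 26.25 hours after chemical dosing. Activity was fitted relative to DMSO.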

[6] = CCTE_Mundy_HCI_Cortical_NOG_NeuronCount: CCTE's Neurite Outgrowth Assay in rat cortical cells for Neuron Count, Mundy Lab (AID 2284236; active = hit-call score of the fitted dose curve at least 0.9, where 1 is the maximum;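 note: neurons counted by imaging betaIII-tubulin and Hoechst stained cortical cells; cells exposed to compound for about 48 hours before fixation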)
In short: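 Read-out: neuron number by high-content imaging of betaIII-tubulin (Alexa Fluor-488) and Hoechst-labelled rat primary cortical cells.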

[7] = CCTE_Mundy_HCI_Cortical_NOG_BPCount: CCTE's Neurite Outgrowth Assay in rat cortical cells for Branch Point Count, Mundy Lab (AID 2284237);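 note: branch points counted about two days after chemical exposure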
In short: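 Measured 50.33 h after dosing, this morphology endpoint uses rat primary cortical cultures labelled for betaIII-tubulin. Branch points are quantified by high-content imaging, with DMSO as negative control and baseline.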

[8] = CCTE_Mundy_HCI_hNP1_Casp3_7: CCTE's Caspase-Glo 3/7 Assay in human neuroprogenitor cells for Apoptosis, Mundy Lab (AID 2284240)
In short: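 Apoptosis is scored by activated caspase-3/7 luminescence in WA09-derived neural progenitor cells, measured 26.5 h after chemical dosing. Values represent gain of signal relative to DMSO vehicle.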

[9] = CCTE_Mundy_HCI_hNP1_CellTiter: CCTE's Cell Titer-Glo 2 Assay in human neuroprogenitor cells for Viability, Mundy Lab (AID 2284241; active = hit-call score of the fitted dose curve at least 0.9, where 1 is the maximum)
In short: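 Human neural progenitor cells (hNP1, WA09-derived) were plated on poly-L-ornithine/laminin and grown 40 to 44 hours at 37 °C, 5% CO2 before chemical addition. Twenty-four hours later, ATP was measured by CellTiter-Glo luminescence; loss of signal versus DMSO indicates reduced viability.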

[10] = CCTE_Mundy_HCI_Cortical_Synap_Neur_Matur_NeuronCount: CCTE's Synaptogenesis and Neurite Maturation Assay in rat cortical cells for Neuron Count, Mundy Lab (AID 2284242; active = hit-call score of the fitted dose curve at least 0.9, where 1 is the maximum;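 note: hits reduce neuron count versus DMSO baseline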)
In short: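 Measured at DIV 12: fluorescently labelled neurons (Hoechst nuclei, MAP2) in rat primary cortical cultures, counted by high-content imaging. AraC suppressed glia from DIV 5; DMSO served as negative control.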

[11] = IUF_NPC2c_oligodendrocyte_migration_120hr: Leibniz Research Institute for Environmental Medicine (IUF) 120-hour Neural Progenitor Cell Migration Assay for Oligodendrocyte Migration (NPC2c) (AID 2284297);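 note: O4-positive oligodendrocyte migration distance divided by radial glia migration distance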
In short: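 Human fetal neural progenitor spheres (0.3 mm) are plated on poly-D-lysine/laminin in N2 differentiation medium and exposed for 120 h, with half-medium renewal at day 3. Oligodendrocyte (O4+) migration distance comes from ICC imaging, normalised to radial glia migration.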

[12] = IUF_NPC2a_radial_glia_migration_120hr: Leibniz Research Institute for Environmental Medicine (IUF) 120-hour Neural Progenitor Cell Migration Assay for Radial Glia Migration (NPC2a) (AID 2284298)
In short: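 Human fetal-cortex neural progenitor spheres (0.3 mm) plated on poly-D-lysine/laminin in N2 differentiation medium, exposed 120 h at 37C with half-medium renewal at day 3. Radial glia migration distance (um) measured from Hoechst-stained nuclei images; DMSO baseline.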

[13] = IUF_NPC2a_radial_glia_migration_72hr: Leibniz Research Institute for Environmental Medicine (IUF) 72-hour Neural Progenitor Cell Migration Assay for Radial Glia Migration (NPC2a) (AID 2284299)
In short: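 Spheres of human primary neural progenitors migrate on poly-D-lysine/laminin under compound exposure at 37C, 5% CO2. The 72 h radial glia migration distance comes from brightfield images, measured manually.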

[14] = IUF_NPC2b_neuronal_migration_120hr: Leibniz Research Institute for Environmental Medicine (IUF) 120-hour Neural Progenitor Cell Migration Assay for Neuron Migration (NPC2b) (AID 2284300)
In short: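 0.3 mm hNPC spheres on poly-D-lysine/laminin in N2 differentiation medium exposed 120 h, half-medium refresh day 3; 7 concentrations, DMSO max 0.1%. Neuron (TUBB3) distance from sphere core by ICC imaging, normalised to radial glia migration.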

[15] = IUF_NPC3_neuronal_differentiation_120hr: Leibniz Research Institute for Environmental Medicine (IUF) 120-hour Neuronal Differentiation Assay (NPC3) (AID 2284301)
In short: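 Value is percent TUBB3-positive neurons among Hoechst-stained nuclei in the migration area, scored by trained CNN after 120 h differentiation. Primary hNPC spheres on poly-D-lysine/laminin, N2 medium, continuous dosing from day 0, half-refeed day 3; DMSO reference.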

[16] = IUF_NPC4_neurite_length_120hr: Leibniz Research Institute for Environmental Medicine (IUF) 120-hour Neuronal Morphology Assay for Neurite Length (NPC4) (AID 2284302)
In short: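 Neurite length, the mean in um across TUBB3-stained neurons, is derived by skeletonization of high-content images after 120 h differentiation. Compound exposure, 7 concentrations plus solvent control, ran from plating of hNPC spheres on poly-D-lysine/laminin, with medium half-replaced on day 3.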

[17] = IUF_NPC5_oligodendrocyte_differentiation_120hr: Leibniz Research Institute for Environmental Medicine (IUF) 120-hour Oligodendrocyte Differentiation Assay (NPC5) (AID 2284304; active = hit-call score of the fitted dose curve at least 0.9, where 1 is the maximum;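 note: primary human fetal neural progenitor spheres plated to migrate and differentiate; share of O4-positive cells among Hoechst nuclei found by CNN image analysis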)
In short: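 Human fetal neural progenitor spheres (0.3 mm) plated on poly-D-lysine/laminin in N2 differentiation medium and exposed for 120 h at 7 concentrations, with half-medium renewal at day 3. O4-positive cells identified by CNN, expressed as percent of Hoechst nuclei.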

[18] = IUF_NPC4_neurite_area_120hr: Leibniz Research Institute for Environmental Medicine (IUF) 120-hour Neuronal Morphology Assay for Neurite Area (NPC4) (AID 2284305; active = hit-call score of the fitted dose curve at least 0.9, where 1 is the maximum)
In short: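 Neurite area (pixels, nuclei excluded) of TUBB3-positive neurons from hNPC spheres differentiating 5 days under continuous exposure at 37 C, 5% CO2. High-content imaging; loss of signal versus DMSO control across 7 concentrations.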

[19] = IUF_NPC2-5_cytotoxicity_72hr: Cytotoxicity Assessment at 72 hours in the Leibniz Research Institute for Environmental Medicine (IUF) Neural Progenitor Cell Migration and Differentiation Assay for Cytotoxicity (NPC2-5) (AID 2284306; active = hit-call score of the fitted dose curve at least 0.9, where 1 is the maximum;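 note: LDH release into supernatant measured by resorufin fluorescence marking membrane damage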)
In short: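 Membrane-integrity cytotoxicity at 72 h, read as LDH-driven resorufin fluorescence in supernatant. hNPC spheres from fetal cortex differentiate on coated plates in N2 medium, 37C, 5% CO2; seven serial compound concentrations plus solvent control (DMSO ≤0.1%).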

[20] = IUF_NPC2-5_cytotoxicity_120hr: Cytotoxicity Assessment at 120 hours in the Leibniz Research Institute for Environmental Medicine (IUF) Neural Progenitor Cell Migration and Differentiation Assay (NPC2-5) (AID 2284307; active = hit-call score of the fitted dose curve at least 0.9, where 1 is the maximum;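 note: LDH released into supernatant as membrane damage marker via resorufin fluorescence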)
In short: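 Human fetal (GW 16-19) neural progenitor spheres (0.3 mm) plated on poly-D-lysine/laminin in N2 differentiation medium, exposed 120 h with half-medium renewal at day 3; 7 concentrations plus solvent control, DMSO ≤0.1%. LDH release in supernatant read by resorufin fluorescence.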

[21] = IUF_NPC2-5_cell_number_120hr: Cell Number Assessment at 120 hours in the Leibniz Research Institute for Environmental Medicine (IUF) Neural Progenitor Cell Migration and Differentiation Assay (NPC2-5) (AID 2284308);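 note: count of Hoechst-stained nuclei in migration zone around plated human neural progenitor spheres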
In short: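 Human fetal neural progenitor spheres (0.3 mm) plated on poly-D-lysine/laminin in N2 differentiation medium, exposed five days across 7 concentrations with half-medium refresh at day 3. Hoechst-positive nuclei counted in migration area at 120 h, relative to DMSO.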

[22] = IUF_NPC2-5_viability_120hr: Viability Assessment at 120 hours in the Leibniz Research Institute for Environmental Medicine (IUF) Neural Progenitor Cell Migration and Differentiation Assay (NPC2-5) (AID 2284312)
In short: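 Alamar blue resorufin fluorescence read after 5 days of differentiation, with compound present from day 0 and replenished at day 3. Primary hNPC spheres on laminin-coated plates, 37C; seven concentrations plus solvent control, fitted against DMSO.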

[23] = CCTE_Mundy_HCI_iCellGluta_NOG_NeuriteLength: CCTE's Neurite Outgrowth Assay in iCellGluta cells for Neurite Length, Mundy Lab (AID 2284318; active = hit-call score of the fitted dose curve at least 0.9, where 1 is the maximum)
In short: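 Automated high-content imaging of betaIII-tubulin (Alexa Fluor-488) and Hoechst-stained cells gave neurite length, normalized to the DMSO baseline.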

[24] = IUF_NPC1_cytotoxicity_72hr: Cytotoxicity Assessment at 72 hours in the Leibniz Research Institute for Environmental Medicine (IUF) Neural Progenitor Cell Proliferation Assay (NPC1) (AID 2284332; active = hit-call score of the fitted dose curve at least 0.9, where 1 is the maximum;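 note: rising LDH signal means more cytotoxicity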)
In short: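 Readout is fluorescence from LDH-dependent resazurin conversion, sampled from culture medium after compound contact lasting 72 h. Each well holds one 0.25-0.35 mm human progenitor sphere kept at 37C, 5% CO2 with EGF and FGF.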

[25] = CCTE_Mundy_HCI_iCellGluta_NOG_NeuronCount: CCTE's Neurite Outgrowth Assay in iCellGluta cells for Neuron Count, Mundy Lab (AID 2284340; active = hit-call score of the fitted dose curve at least 0.9, where 1 is the maximum;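 note: cells fixed about 48 h after compound addition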)
In short: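 Neuron count read by automated high-content imaging of Hoechst 33342 and betaIII-tubulin/Alexa Fluor-488 labelling in human iPSC glutamatergic neurons. Activity fitted relative to DMSO.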

[26] = CCTE_Mundy_HCI_iCellGluta_NOG_NeuriteCount: CCTE's Neurite Outgrowth Assay in iCellGluta cells for Neurite Count, Mundy Lab (AID 2284342; active = hit-call score of the fitted dose curve at least 0.9, where 1 is the maximum;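 note: chemical exposure about 48 hours starting 2 hours after plating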)

Measured: AC50

CC(CNC(=S)[S-])NC(=S)[S-].[Zn+2] (stereo unspecified)
active: [1] 50 µM | [2] 50 µM | [3] 76.9 µM | [6] 19.2 µM | [7] 22.2 µM | [8] 11.1 µM | [10] 82.3 µM | [12] 12.5 µM | [16] 50 µM | [18] 39.2 µM | [19] 60.5 µM | [20] 9.92 µM | [21] 50 µM | [23] 13 µM | [25] 12.7 µM | [26] 21.2 µM
inactive: [4] | [5] | [9] | [11] | [13] | [14] | [15] | [17] | [22] | [24]
